Bioassay records as filed in PubChem.
Compounds with a hit are over-represented: about 3.6% of the library has one in this group of screens.
ERb SRC1 inh: blocks coactivator binding to human estrogen receptor beta; Q92731; TR-FRET ER-beta LBD / SRC1-Cy5 peptide binding; receptor agonist-loaded with 1 µM estradiol; inhibition, % at 25.6 µM; actives 1.3% (n = 86,000);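 active = compounds whose percent inhibition of the receptor-coactivator binding signal exceeds about 50% in the single-dose screen, limit read from the data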;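 also: 0% = receptor plus peptide wells without compound and 100% = peptide-only wells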
Smad3 inh: blocks human Smad3 binding to FoxH1 peptide; inhibition, % at 25 µM; P84022; TR-FRET Smad3/Dy647-FoxH1 peptide binding, europium anti-His; actives 0.29% (n = 88,000);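 active = compounds that reduce the energy-transfer binding signal between the protein and its labelled peptide by more than half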;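 also: 0% = Smad3 plus labelled peptide maximal FRET and 100% = peptide-only background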
ERa SRC1 inh: blocks coactivator binding to human estrogen receptor alpha. P03372. TR-FRET ER-alpha LBD / SRC-1 peptide, estradiol-bound. inhibition, % at 25.6 µM. actives 1.7% (n = 86,000). AID 629; in the data active = inhibition above about 50%;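 also: 0% = receptor plus peptide control and 100% = peptide only without receptor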
Target sequence (P03372 whole entry, looked up, the tested form may be a part): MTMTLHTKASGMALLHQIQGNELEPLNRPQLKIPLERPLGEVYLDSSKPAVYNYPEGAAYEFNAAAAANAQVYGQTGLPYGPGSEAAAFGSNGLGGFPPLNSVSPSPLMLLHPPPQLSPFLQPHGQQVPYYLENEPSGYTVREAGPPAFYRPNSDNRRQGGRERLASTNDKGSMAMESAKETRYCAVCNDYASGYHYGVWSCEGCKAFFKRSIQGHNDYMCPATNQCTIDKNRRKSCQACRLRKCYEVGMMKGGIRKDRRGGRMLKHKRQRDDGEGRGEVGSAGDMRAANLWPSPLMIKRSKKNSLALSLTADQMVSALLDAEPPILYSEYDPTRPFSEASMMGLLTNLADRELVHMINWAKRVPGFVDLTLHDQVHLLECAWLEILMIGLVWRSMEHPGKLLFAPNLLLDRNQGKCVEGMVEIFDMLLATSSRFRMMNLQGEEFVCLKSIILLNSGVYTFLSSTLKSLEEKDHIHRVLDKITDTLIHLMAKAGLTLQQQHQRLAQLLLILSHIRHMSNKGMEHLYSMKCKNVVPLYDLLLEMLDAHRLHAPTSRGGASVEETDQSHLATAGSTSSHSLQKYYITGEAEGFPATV
Calb biofilm kill: kills Candida albicans biofilms | inhibition, % at 6 µM | C. albicans biofilm + clotrimazole, Alamar Blue | actives 0.14% (n = 85,000) | AID 834;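 active = inhibition above 20%; inactive = inhibition below 20%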;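 also: preformed 24 hr biofilms exposed to compound for 48 hr; 0% = biofilm without compound and 100% = blank killed by clotrimazole plus chlorhexidine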
ERa coact pot: ER-alpha (human) coactivator binding potentiation. P03372. TR-FRET ERalpha-LBD/SRC-Cy5 coactivator binding, 2 h; 100 = basal binding, no effect. coactivator binding (% of control), % at 25.6 µM. actives 1.3% (n = 86,000); in the data active = activity above about 200%;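 also: binding measured in presence of low estradiol as agonist stimulus; 0% = peptide alone without receptor and 100% = receptor with peptide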
Starred values were filed as active, the others as inactive; i = inactive; . = not tested or not shown; [ ] = dose if it differs, or a comment.

SMILES | ERb SRC1 inh | Smad3 inh | ERa SRC1 inh | Calb biofilm kill | ERa coact pot
Cc1ccc2c(CC(=O)OC(C)C(=O)NCc3ccc4c(c3)OCO4)coc2c1 (centres undefined) | -23 | -5 | -27 | 8 | 106
CCOC(=O)c1ccc(N2C(=O)c3n[nH]c(C)c3C2c2ccccn2)cc1 (centres undefined) | 32 | -12 | 12 | 3 | 47
Cc1ccc2cc(C#N)c(SCC(=O)NCc3ccco3)nc2c1 | 35 | -24 | 55*[fluorescence artefact?] | 6 | 237*
COC(=O)c1cn(NC(=O)c2cccc(F)c2)c(=O)c2ccccc12 | -9 | -1 | 6 | 60* | 80
CC1CC(C)CN(S(=O)(=O)c2ccc(F)c(C(=O)Nc3ccc(Cl)cc3F)c2)C1 (centres undefined) | -2 | -5 | 2 | 46* | 121
C/C(N)=C(/C#N)C(=O)CSc1nnc(Cc2ccccc2F)n1N | 81* | 11 | 69* | 8 | 33
Cc1ccc(-c2cc(-c3ccccc3)c3c(N)c(S(C)(=O)=O)sc3n2)cc1 | -9 | 13 | -1 | 0 | 169
O=C(Cc1ccccc1)Nc1cccc(N2CCCC2)c1 | 28 | -13 | 58*[fluorescence artefact?] | 2 | 43
O=S(=O)(NCc1csc(-c2cccnc2)n1)c1ccc(Cl)s1 | 54* | -2 | 65* | 12 | 40
CCOC(=O)c1ccc(NC(=O)Cn2nnc(-c3ccccc3)n2)cc1 | 7 | -1 | 9 | 2 | 104
Cc1cc(C)c(N2CCN(S(=O)(=O)N3CCCCCC3)CC2)c(C)c1 | 13 | -5 | -1 | 6 | 91
Cn1c(=O)[nH]c(=O)c2c1nc1n2CCCN1CCc1ccccc1 | 62* | 8 | 65* | 6 | 76
O=c1[nH]c2cc3c(cc2cc1C(c1nnnn1C1CCCC1)N1CCCc2ccccc21)OCCO3 (centres undefined) | 2 | 5 | 6 | 0 | 114
COCCNC(C)C(=O)Nc1ccc(Br)cc1 (centres undefined) | -6 | -2 | -7 | 0 | 97
Cc1cc(C)c2cc(C#N)c(N3CCCC3)nc2c1 | 25 | 7 | 51*[fluorescence artefact?] | 8 | 119
Cn1c(C(=O)OC(C(=O)NC2CCCCC2)c2ccncc2)cc2sccc21 (centres undefined) | 27 | -1 | 42 | 1 | 263*[fluorescence artefact?]
CCn1c(NN)nc2sc3c(c2c1=O)CCC3 | 52* | -1 | 18 | -1 | 47
Cc1ccc(-n2ncc3c2ncn2c(-c4ccncc4)nnc32)cc1 | 31 | -3 | 66*[fluorescence artefact?] | -6 | 89
COc1cc(-c2[nH]nc3c2C(c2ccoc2)C(C#N)=C(N)O3)cc(OC)c1OC (centres undefined) | 33 | 0 | 15 | 8 | 74
O=C1CCCC(O)=C1C(C#Cc1ccccc1)C1=C(O)CCCC1=O | 52*[fluorescence artefact?] | -6 | 34 | 10 | 24
CCOc1cc(C(=O)OCC(=O)NCc2ccco2)cc(OCC)c1OCC | 45 | 2 | 57*[fluorescence artefact?] | 7 | 80
CCN(CC)C(=O)Sc1cccc2cccnc12 | 4 | 2 | 3 | 2 | 116
CN(C)Cc1nsc(N(C)C)n1 | . | 3 | . | . | .
COc1cc(/C=C2/C(=N)N3C=CSC3=NC2=O)ccc1OCCCOc1c(C)cccc1C | 43 | 2 | 90*[fluorescence artefact?] | 8 | 120
CC(c1ccccc1)C1CC(=O)N(C2CCCCC2)C1=O (centres undefined) | 3 | 54* | -2 | 1 | 97
SMILES | ERb SRC1 inh | Smad3 inh | ERa SRC1 inh | Calb biofilm kill | ERa coact pot
N#Cc1c(NC(=O)CN2CCN(S(=O)(=O)c3ccc4c(c3)OCCO4)CC2)sc2c1CCC2 | 53*[fluorescence artefact?] | 3 | 69*[fluorescence artefact?] | -4 | 27
COc1ccc(NC(=O)CN2CCN(C3c4ccccc4-c4ccccc43)CC2)cc1 | 8 | -13 | -13 | 6 | 71
Cc1ccc2cc(C#N)c(N3CCCN(C(=O)C4CCCO4)CC3)nc2c1 (centres undefined) | 8 | -21 | -2 | 5 | 92
Cc1nn(C)c(C)c1S(=O)(=O)N1CCC(C(=O)NC2CCCCCC2)CC1 | 1 | 3 | 1 | 9 | 127
CC(=O)O[C@@H]1[C@@H](OC(C)=O)[C@H](n2ccc3cc([N+](=O)[O-])ccc32)OC[C@@H]1OC(C)=O | 1 | 6 | -9 | 10 | 92
CC1CC(C)CN(C(=O)c2ccc3c(c2)N(Cc2ccccc2)CCS3)C1 (centres undefined) | 5 | -5 | 5 | 14 | 91
C[C@H](NCCN(C)C)[C@@H]1CC[C@@H]2[C@H]3CCc4cc(O)ccc4[C@@H]3CC[C@]21C | . | -16 | . | . | .
O=C(Nn1c(=S)[nH]c2ccccc2c1=O)c1ccncc1 | -2 | 12 | -7 | -10 | 135
CC1CCN(C(=O)Cc2nn(C)c(=O)c3ccccc23)CC1 | -2 | 3 | 9 | 5 | 121
CC(C)(C)Nc1cccccc1=O | 9 | 1 | -4 | 5 | 102
C=CCNc1sc(C(=O)c2ccc(C)cc2)c(N)c1C#N | 16 | 6 | 5 | 14 | 86
